In all, about 340,000 compounds went through this assay and about 2,100 (0.62%) were called active.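 How the source made its calls: active means first-screen hits whose inhibition reached a set limit at any dose in the follow-up dose series; inconclusive means inhibition above the set first-screen limit but never retested; inactive means the rest.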 A selection follows. Entries with a potency or affinity are not part of this list.
Biological target: Rac GTPase-activating protein 1 (Homo sapiens) (UniProt Q9H0H5)
Assay: MgcRacGAP GTPase-activating activity inhibitors, confirmation, biochemical, ADP Hunter fluorescence, primary and confirmatory (AID 624330);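 further: fluorescence reports GDP produced by GAP-driven GTP hydrolysis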
Details: MgcRacGAP-stimulated Rac1 GTP hydrolysis, at 30 µM, active compounds read high, GST-tagged Rac1 F28L mutant substrate

Rac GTPase-activating protein 1 (Homo sapiens), sequence (Q9H0H5 whole entry, looked up): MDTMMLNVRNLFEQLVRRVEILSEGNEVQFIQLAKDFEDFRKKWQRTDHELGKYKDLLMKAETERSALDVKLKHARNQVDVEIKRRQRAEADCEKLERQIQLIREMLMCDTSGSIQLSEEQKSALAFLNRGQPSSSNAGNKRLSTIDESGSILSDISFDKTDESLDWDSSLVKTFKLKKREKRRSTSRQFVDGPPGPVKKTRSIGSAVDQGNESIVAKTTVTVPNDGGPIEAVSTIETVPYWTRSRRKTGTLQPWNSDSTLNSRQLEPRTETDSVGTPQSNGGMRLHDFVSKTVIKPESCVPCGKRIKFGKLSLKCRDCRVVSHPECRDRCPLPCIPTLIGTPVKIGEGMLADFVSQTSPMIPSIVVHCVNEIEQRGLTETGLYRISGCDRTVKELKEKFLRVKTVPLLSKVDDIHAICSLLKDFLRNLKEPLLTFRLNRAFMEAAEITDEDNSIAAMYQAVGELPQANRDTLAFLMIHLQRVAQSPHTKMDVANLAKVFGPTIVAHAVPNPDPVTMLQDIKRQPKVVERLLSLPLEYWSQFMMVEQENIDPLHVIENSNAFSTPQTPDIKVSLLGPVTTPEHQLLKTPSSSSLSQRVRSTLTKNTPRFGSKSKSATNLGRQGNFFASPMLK

inhibition, inactive:
COc1cccc(OCC(=O)NC2CCCCCC2)c1 -1.14%
CCN1CCN(C(=O)c2cc3cc4cc(OC)ccc4nc3s2)CC1 8.34%
NNC(=O)c1cc2cc3ccccc3nc2s1 4.35%
O=[N+]([O-])c1cc([N+](=O)[O-])c(Oc2cc(Cl)ccc2Cl)cc1NC1CCCCCCC1 3.85%
CCOC(=O)C1CCCN(Cc2ccc(-c3ccccc3)cc2)C1 (stereo not drawn) -2.6%
COc1cccc(CN2CCC(C(=O)N3CCN(c4ccccc4F)CC3)CC2)c1 15.7%
CCOC(=O)C1CCN(Cc2ccccc2C)CC1 2.84%
CCOC(=O)C1CCN(Cc2cccc(Oc3ccc(Cl)cc3)c2)CC1 21%
COc1cccc(CN2CCC(C(=O)N3CCN(Cc4ccc5c(c4)OCO5)CC3)CC2)c1 27.8%
CCOC(=O)C1CCN(Cc2ccc(OCc3ccccc3)cc2)CC1 18.4%
CCOC(=O)C1CCN(Cc2cccc(OCc3ccccc3)c2)CC1 19.5%
CCOC(=O)C1CCN(Cc2ccccc2C(F)(F)F)CC1 8.95%
CCSc1ccc2nnc(-c3cccc(F)c3)n2n1 6.86%
COC(CN(C)C(=O)C1CCC(CNS(=O)(=O)c2ccccc2)CC1)OC (stereo not drawn) 6.07%
COc1ccc(CNC(=O)COC(=O)CN2C(=O)C3CCCCC3C2=O)cc1 (stereo not drawn) 12.8%
CC(C)c1nccn1CCC(=O)O 7.06%
C[C@H]1CN([C@@H](C)CO)S(=O)(=O)c2ccc(Br)cc2O[C@H]1CN(C)C(=O)Cc1ccccn1 -10%
O=C1C[C@@H](c2ccccc2)Oc2cc(O)cc(O)c21 7.07%
O=C1CC(c2ccccc2)Oc2cc(O)cc(O)c21 (stereo not drawn) 7.51%
COc1ccccc1NC(=O)COc1cccc2c1CCNC2=O 5.13%
O=S(=O)(NCC(c1ccc2c(c1)OCO2)N1CCOCC1)c1ccc(Br)cc1 (stereo not drawn) 5.07%
CC1=C(C#N)C(=O)NC(=O)/C1=C/c1ccc(-c2ccc(S(N)(=O)=O)cc2)o1 25.6%
CCCOC(=O)c1cc(-c2ccc(/C=C3/C(=O)N(C)C(=O)C(C#N)=C3C)o2)ccc1Cl 13.4%
COC(=O)c1ccccc1NC(=O)C/C(C)=N/NC(=O)Cc1ccc(Cl)cc1 4.76%
CC(=O)N1CCc2cc(S(=O)(=O)CCC(=O)N(C)c3cc(C)ccc3C)ccc21 2.95%
COc1ccc(Cn2c(-c3ccc(OC)c(O)c3)nc3ccccc32)cc1O 11.2%
COc1ccc(CNc2ccc(Br)cc2)cc1 9.45%
Cc1ccc(NCc2cccnc2)cc1 9.95%
COc1ccc(NC(=S)NCc2cccnc2)cc1 2.3%
COc1ccc(CNc2ccc(C(=O)O)cc2)cc1 5.05%
O=C(O)c1ccc(C(=O)O)c(C(=O)c2ccc(NC(=O)c3ccccc3)cc2)c1 8.04%
O=C(O)C1(P(=O)(c2ccc(Cl)cc2)c2ccc(Cl)cc2)CCCC1 10.3%
Cc1ccc2cc(N)ccc2n1 10.9%
Cn1cc2ccc(N)cc2n1 6.58%
CC(C)(C)C(=O)N1CCC2CC1c1cc(Cl)ccc12 (stereo not drawn) 9.89%
CCN(CC)S(=O)(=O)c1ccc(N/N=C/c2cc(OC)ccc2O)nc1 5.07%
CCN(CC)S(=O)(=O)c1ccc(N/N=C/c2cc(OC)c(OC)cc2OC)nc1 4.42%
CCN(CC)S(=O)(=O)c1ccc(N/N=C/c2cccnc2)nc1 2.22%
CCOc1cccc(/C=N/Nc2ccc(S(=O)(=O)N(CC)CC)cn2)c1O 2.17%
CN(CC(=O)Nc1cccc(F)c1)C(=O)Cc1ccsc1 8.14%
Cc1cc(C)c2nc(NC(=O)C3CSC4(C)CCC(=O)N34)sc2c1 (stereo not drawn) 5.06%
CC1=C(C(=O)OC(C)C)C(c2ccc(Br)s2)NC(=O)N1 (stereo not drawn) 1.12%
O=C(NCC(c1cccnc1)N1CCOCC1)C1CCCCC1 (stereo not drawn) 0.64%
COC(=O)c1ccc(OC)c(CN2CCCN(Cc3ccc(F)cc3)S2(=O)=O)c1 6.78%
O=C(O)CN1C(=O)/C(=C/c2ccc(SCc3ccccc3)o2)SC1=S 41%
Cc1cccc(C)c1-n1cccc1/C=C1\SC(=S)N(c2cccc(C(=O)O)c2)C1=O -1.38%
O=C(NCC(c1ccco1)N1CCCC1)c1cccc(NS(=O)(=O)c2ccccc2)c1 (stereo not drawn) 7.02%
CC(=O)C1=C(O)C(=O)N(Cc2ccccc2)C1c1ccc(N(C)C)cc1 (stereo not drawn) 5.08%
COc1ccc(C2=NN(Cc3ccccc3)C3C(=O)NC(=O)C23)cc1 (stereo not drawn) 1.11%
O=C(N/C(=C/c1ccccc1)C(=O)N1CCCCCC1)c1ccccc1 4.23%
O=C(N/C(=C/c1ccccc1)C(=O)N1CCCCC1)c1ccccc1 7.71%
Cc1cc(C)c2[nH]c(=O)c(CN(CC3CCCO3)S(=O)(=O)c3ccc4c(c3)OCCO4)cc2c1 (stereo not drawn) -7.75%
O=C1C2C3C=CC(C3)C2C(=O)N1Nc1c(Cl)cc(Cl)cc1Cl (stereo not drawn) -1.67%
CCN(C(=O)CSc1nnc(-c2ccccc2Cl)n1C1CCCC1)C1CCS(=O)(=O)C1 (stereo not drawn) 10.2%
C=CCn1c(SCC(=O)NC2(C#N)CCCCC2)nnc1-c1ccncc1 -2.35%
CC1CCCC(C)N1S(=O)(=O)c1ccc(NC(=O)CNCC2CCCO2)cc1 (stereo not drawn) 13.2%
COc1ccc(NC(=O)c2ccc(NC(=O)CN3CCN(c4ccccc4)CC3)cc2)cc1 -2.48%
O=C(CN1CCOCC1)Nc1cccc(S(=O)(=O)N2CCCCCC2)c1 4.7%
COc1ccc(S(=O)(=O)N2CCN(CC(=O)Nc3cccc(OC)c3)CC2)cc1 -0.54%
COc1ccc(N2CCN(CC(=O)Nc3ccc(C)cc3)CC2)cc1 6.34%
CCN1CCN(CCC(=O)Nc2ccc3c(c2)OCO3)CC1 -5.95%
CN1CCN(CCC(=O)Nc2ccc3c(c2)OCO3)CC1 9.52%
O=C(CNCC1CCCO1)Nc1ccccc1N1CCCCCC1 (stereo not drawn) 15.5%
